KLF5 inhibitor: kruppel-like factor 5 inhibition | DLD-1 KLF5 promoter-luciferase reporter, luminescence | inhibition, % at 5 µM | 0.23% of 290,000 active | AID 1700;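 active = inhibition above a per-plate limit of that plate's mean compound inhibition plus 3 SD, cut at about 60% in these data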;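 note: higher means less KLF5 promoter-driven luciferase light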
Ba/F3 V617F tox: reduce viability of Ba/F3 cells dependent on JAK2V617F. 1.1% of 220,000 active. inhibition, % at 5.6 µM. Ba/F3 EpoR-JAK2V617F viability, ATP luminescence. AID 1446;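 active = inhibition above the campaign mean plus 3 SD over all tested compounds, cut at about 24% in these data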;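 note: cytokine-independent growth of Ba/F3 cells driven by EpoR plus mutant JAK2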
IEC-6 tox-1: counter-screen for KLF5 inhibitors: cytotoxicity in IEC-6 cells; inhibition, % at 5 µM; 0.78% of 290,000 active; IEC-6 cytotoxicity, luminescence viability; AID 1825; in the data active = inhibition above about 22%
aSyn 5UTR inh: 5' untranslated region of α-synuclein, MLPCN primary screen. alpha-synuclein 5'UTR reporter, inhibitor activity. inhibition, % (tested at 7.5 µM). 0.82% of 300,000 active. AID 1813; in the data active = inhibition above about 60%;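 note: H4 neuroglioblastoma cells stably carrying SNCA 5'UTR luciferase fusion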
APP 5UTR inh: APP translation inhibition; SH-SY5Y APP 5'UTR-luciferase reporter, luminescence; inhibition, % at 2 µM; 0.82% of 190,000 active; AID 1285;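 active = inhibition above a set limit, derived from the sample mean plus 3 SD, cut at about 45% in these data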
BaF3 tox: parental Ba/F3 viability inhibition as JAK2V617F counter-screen. AID 1486. 1.1% of 220,000 active. inhibition, % at 5.6 µM. CellTiter-Glo ATP luminescence;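 active = inhibition above a per-campaign cutoff, the mean inhibition of all tested compounds plus 3 SD, cut at about 27% in these data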
KLF5 confirm: confirmation of KLF5 inhibitors | inhibition, % at 4 µM | shares compounds with KLF5 inhibitor | 79% of 610 active | AID 1834 | DLD-1 KLF5 promoter firefly luciferase reporter, luminescence;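 active = inhibition above a set limit taken from the earlier primary screen, cut at about 63% in these data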
IEC-6 tox-2: counter-screen for KLF5 inhibitors: cytotoxicity in rat IEC-6 cells. shares compounds with KLF5 inhibitor. IEC-6 rat intestinal cells, viability luminescence. inhibition, % at 4 µM. 56% of 610 active; in the data active = inhibition above about 23%;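 note: cells exposed to compounds for 48 hours before viability read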
Of the large screens only hits and unclear results are named; the others gave an inactive call (follow-up assays come after a bar, where shown). Hits are enriched below; roughly 2.2% of the tested compounds scored in any of these assays.

Nc1nc(SCc2cccc([N+](=O)[O-])c2)n[nH]1	none (no result: Ba/F3 V617F tox, APP 5UTR inh, BaF3 tox)
CC(=O)N(C)C1=C(N2CCOCC2)C(=O)c2ccccc2C1=O	KLF5 inhibitor 85, Ba/F3 V617F tox 101, aSyn 5UTR inh 76, BaF3 tox 101 | KLF5 confirm 84 | IEC-6 tox-2 inactive
O=C1CCCc2ccccc2N1Cc1ccc(F)cc1	none
N#Cc1ccc(-c2nc3cc(Cl)ccc3c(=O)n2O)cc1	none (no result: Ba/F3 V617F tox, APP 5UTR inh, BaF3 tox)
CC(C)(C)c1ccc(-c2noc(CCC(=O)NCC3CCCO3)n2)cc1 (stereo not given)	KLF5 inhibitor 74, aSyn 5UTR inh 104, APP 5UTR inh 60 | KLF5 confirm 67 | IEC-6 tox-2 inactive
CCc1ccn2cc(-c3ccc4c(c3)OCO4)nc2c1	KLF5 inhibitor 66, aSyn 5UTR inh 107 (no result: APP 5UTR inh) | KLF5 confirm 62 | IEC-6 tox-2 inactive
CC1CCCN(C(=O)NC2CC(=O)N(c3ccc4c(c3)OCCO4)C2)C1 (stereo not given)	none (no result: KLF5 inhibitor, Ba/F3 V617F tox, IEC-6 tox-1, APP 5UTR inh, BaF3 tox)
O=C(CN1C(=O)c2ccccc2S1(=O)=O)N1CCN(c2ccccc2F)CC1	none
O=c1[nH]c(=O)n([C@H]2C[C@H](O)[C@@H](CO)O2)cc1F	KLF5 inhibitor 62, Ba/F3 V617F tox 100, IEC-6 tox-1 94, aSyn 5UTR inh 80, APP 5UTR inh 69, BaF3 tox 97 | KLF5 confirm inactive | IEC-6 tox-2 87
O=C(Nc1cccnc1)c1cccs1	KLF5 inhibitor 72, Ba/F3 V617F tox 46, BaF3 tox 87 | KLF5 confirm 70 | IEC-6 tox-2 inactive
CN(C)c1ccc(S(=O)(=O)NCC(=O)N2CCN(c3ccccc3)CC2)cc1[N+](=O)[O-]	none (no result: KLF5 inhibitor, Ba/F3 V617F tox, IEC-6 tox-1, APP 5UTR inh, BaF3 tox)
CCCc1ccc(-c2ccc(/C=C/C(=O)O)cc2)nc1	KLF5 inhibitor 79, aSyn 5UTR inh 115, APP 5UTR inh 46 | KLF5 confirm 83 | IEC-6 tox-2 inactive
CCN1/C(=C/c2ccc3ccccc3[n+]2CC)C=Cc2ccccc21	KLF5 inhibitor 66, Ba/F3 V617F tox 99, IEC-6 tox-1 48, BaF3 tox 92 | KLF5 confirm 103 | IEC-6 tox-2 58
Cc1nc2ccccn2c1-c1csc(Nc2cccc(O)c2)n1	KLF5 inhibitor 74, Ba/F3 V617F tox 80, APP 5UTR inh 89, BaF3 tox 78 | KLF5 confirm 68 | IEC-6 tox-2 inactive
Nn1c(-c2ccc(F)cc2)nc2ccccc2c1=O	none (no result: Ba/F3 V617F tox, APP 5UTR inh, BaF3 tox)
CCn1c(SCC#N)nc2ccccc2c1=O	none (no result: APP 5UTR inh)
O=C(O)c1cccc(N/N=C/c2ccc(OC(F)(F)F)cc2)c1	KLF5 inhibitor 71, aSyn 5UTR inh 64 (no result: Ba/F3 V617F tox, APP 5UTR inh, BaF3 tox) | KLF5 confirm 67 | IEC-6 tox-2 inactive
CC(C)(C)c1ccc(-c2noc(CCC(N)=O)n2)cc1	KLF5 inhibitor 86, aSyn 5UTR inh 91, APP 5UTR inh 72 | KLF5 confirm 85 | IEC-6 tox-2 inactive
COc1cc(C(=O)N/N=C(\C)c2ccccn2)cc(OC)c1OC	KLF5 inhibitor 84, IEC-6 tox-1 96, aSyn 5UTR inh 109 (no result: Ba/F3 V617F tox, APP 5UTR inh, BaF3 tox) | KLF5 confirm inactive | IEC-6 tox-2 35
COC(=O)c1ccc(-c2csc(NC(=O)C3=COCCO3)n2)cc1	none (no result: Ba/F3 V617F tox, APP 5UTR inh, BaF3 tox)
COC(=O)C1=C(C(=O)OC)[C@@H]2Nc3ccccc3[C@@]23C[C@@H](C(=O)OC)N(C(=O)C2CCC2)C3=N1	none (no result: KLF5 inhibitor, Ba/F3 V617F tox, IEC-6 tox-1, APP 5UTR inh, BaF3 tox)
Cc1ccc(NC(=O)C2CCN(S(=O)(=O)c3ccc4c(c3)OCCO4)CC2)c(O)c1	none (no result: KLF5 inhibitor, Ba/F3 V617F tox, IEC-6 tox-1, APP 5UTR inh, BaF3 tox)
CCOc1ccc(-c2ccc(SC)nn2)cc1	KLF5 inhibitor 78, aSyn 5UTR inh 76 | KLF5 confirm inactive | IEC-6 tox-2 inactive
Cc1cc(/C=N/Nc2nc(N)ncc2[N+](=O)[O-])c(C)n1-c1ccccc1F	KLF5 inhibitor 78, aSyn 5UTR inh 73 (no result: APP 5UTR inh) | KLF5 confirm 94 | IEC-6 tox-2 inactive
COc1ccc(Cl)cc1NC(=O)CN(C)CC(=O)Nc1ccccc1N1CCOCC1	KLF5 inhibitor 66, Ba/F3 V617F tox 83, IEC-6 tox-1 77, aSyn 5UTR inh 112, APP 5UTR inh 83, BaF3 tox 76 | KLF5 confirm 77 | IEC-6 tox-2 57
COc1ccc(CNC(=O)C(OC(=O)c2nsc(Cl)c2Cl)C(C)C)cc1 (stereo not given)	none
COc1ccccc1-c1ccc(SCc2ccc([N+](=O)[O-])cc2)nn1	none
Cc1nn(C(C)(C)C)c(C)c1/C=N/OC(=O)Nc1ccc(Cl)cc1	KLF5 inhibitor 98, aSyn 5UTR inh 94 (no result: APP 5UTR inh) | KLF5 confirm 105 | IEC-6 tox-2 inactive
O=C(N/N=C/c1cccs1)c1cc(-c2ccncc2)nc2ccccc12	KLF5 inhibitor 75, Ba/F3 V617F tox 69, IEC-6 tox-1 72, aSyn 5UTR inh 62, APP 5UTR inh 95, BaF3 tox 73 | KLF5 confirm 83 | IEC-6 tox-2 60
O=C1CCCCC1Sc1nnc(-c2ccc3c(c2)OCO3)o1 (stereo not given)	KLF5 inhibitor 66 | KLF5 confirm inactive | IEC-6 tox-2 inactive
O=c1[nH]c(SCc2cccc(F)c2)nc2c1CCCC2	none
Cc1ccc(NC(=O)n2ncc3c(C)cccc32)cc1F	KLF5 inhibitor 83 (no result: Ba/F3 V617F tox, APP 5UTR inh, BaF3 tox) | KLF5 confirm 85 | IEC-6 tox-2 inactive
CC(C)(C)[C@H]1C=C(C(=O)NC2CC2)O[C@@H](OCCCCO)C1	none
Cc1cc2c3c([nH]c2cc1S(=O)(=O)NCc1ccc(CN2CCCCCC2)o1)CCCC3=O	none (no result: Ba/F3 V617F tox, APP 5UTR inh, BaF3 tox)
CC(C)(C)c1ccc(-c2noc(CCC(=O)Nc3cccnc3)n2)cc1	KLF5 inhibitor 78, aSyn 5UTR inh 77 (no result: Ba/F3 V617F tox, APP 5UTR inh, BaF3 tox) | KLF5 confirm 87 | IEC-6 tox-2 inactive
C=CCc1cccc(/C=N/NC(=O)c2ccc3nc[nH]c3c2)c1O	KLF5 inhibitor 63 (no result: Ba/F3 V617F tox, APP 5UTR inh, BaF3 tox) | KLF5 confirm inactive | IEC-6 tox-2 27
CC(C)OCCCNC(=O)c1ccccc1NC(=O)C1=CSCCO1	none (no result: Ba/F3 V617F tox, APP 5UTR inh, BaF3 tox)
Nc1c(C(=O)Nc2cccc(C(=O)O)c2)sc2nc3c(cc12)CCCC3	KLF5 inhibitor 84, aSyn 5UTR inh 77 (no result: Ba/F3 V617F tox, APP 5UTR inh, BaF3 tox) | KLF5 confirm 90 | IEC-6 tox-2 inactive
COc1ccc(CN2C(=O)c3ccccc3C2C(=O)NC2CCC(C)CC2)c(OC)c1 (stereo not given)	none
COc1ccc(CCN(C)C(=O)C2CCN(Cc3ccc(C)cc3)CC2)cc1OC	none
Cc1ccc(C(=O)Nc2ccc3c(c2)OCCO3)c(Cl)c1	KLF5 inhibitor 78, aSyn 5UTR inh 80 (no result: Ba/F3 V617F tox, APP 5UTR inh, BaF3 tox) | KLF5 confirm inactive | IEC-6 tox-2 inactive
Cc1ccc(NC(=O)c2cc3ccccc3oc2=O)cc1S(=O)(=O)N(C)C	KLF5 inhibitor 76, aSyn 5UTR inh 73, APP 5UTR inh 47 | KLF5 confirm 87 | IEC-6 tox-2 inactive
Cc1cc(C)nc(N2CCN(c3ccc(F)cc3)CC2)n1	none (no result: Ba/F3 V617F tox, APP 5UTR inh, BaF3 tox)
COC(=O)C1=C(COc2ccccc2)NC(=O)NC1c1ccc2ccccc2c1 (stereo not given)	none (no result: KLF5 inhibitor, Ba/F3 V617F tox, IEC-6 tox-1, APP 5UTR inh, BaF3 tox)
COc1cc(OC)c2cc(C(=O)N/N=C/c3ccccc3O)[nH]c2c1	KLF5 inhibitor 84 (no result: Ba/F3 V617F tox, APP 5UTR inh, BaF3 tox) | KLF5 confirm inactive | IEC-6 tox-2 inactive
